In general, inhibition refers to the drop in the measured response relative to a control, in per cent.

Drawing on ChEMBL document CHEMBL1961873, “Compounds: GSK PKIS; Assays: Nanosyn kinase panel” (2012), this text covers inhibition for 17 molecules.

Assay [1] has as its target Serine/threonine-protein kinase pim-2 (Homo sapiens) (UniProt Q9P1W9). The settings on record: at 1 µM.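 Note: each value is a mean of the inhibition measurements against the kinase.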
Assay [2] concerns the target Serine/threonine-protein kinase pim-3 (Homo sapiens) (UniProt Q86V86). The settings on record: at 0.1 µM.
For assay [3] the target is unchanged. The settings on record: at 1 µM.
Assay [4] addresses T1, MAP kinase-activated protein kinase 5 (Homo sapiens) (UniProt Q8IW41).
T1 sequence (whole entry): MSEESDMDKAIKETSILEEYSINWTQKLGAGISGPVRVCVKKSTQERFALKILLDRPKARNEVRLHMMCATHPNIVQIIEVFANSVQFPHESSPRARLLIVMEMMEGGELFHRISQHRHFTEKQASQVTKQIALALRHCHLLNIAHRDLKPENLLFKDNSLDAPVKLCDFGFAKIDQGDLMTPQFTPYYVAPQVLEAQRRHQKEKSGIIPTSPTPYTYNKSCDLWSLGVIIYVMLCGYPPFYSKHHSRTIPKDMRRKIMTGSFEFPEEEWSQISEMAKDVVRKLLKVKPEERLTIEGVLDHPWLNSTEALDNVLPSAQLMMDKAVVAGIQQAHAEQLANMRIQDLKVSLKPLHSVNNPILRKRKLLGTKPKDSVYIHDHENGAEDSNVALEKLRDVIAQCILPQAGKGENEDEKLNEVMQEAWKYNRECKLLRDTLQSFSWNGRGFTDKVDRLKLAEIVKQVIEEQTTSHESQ
The settings on record: at 0.1 µM.

For assay [5], the target named is T1, MAP kinase-activated protein kinase 5 (Homo sapiens). The settings on record: at 1 µM.
In assay [6] the target is Serine/threonine-protein kinase SIK1 (Homo sapiens) (UniProt P57059). The settings on record: at 0.1 µM.
Sequence of Serine/threonine-protein kinase SIK1 (Homo sapiens) (P57059 whole entry): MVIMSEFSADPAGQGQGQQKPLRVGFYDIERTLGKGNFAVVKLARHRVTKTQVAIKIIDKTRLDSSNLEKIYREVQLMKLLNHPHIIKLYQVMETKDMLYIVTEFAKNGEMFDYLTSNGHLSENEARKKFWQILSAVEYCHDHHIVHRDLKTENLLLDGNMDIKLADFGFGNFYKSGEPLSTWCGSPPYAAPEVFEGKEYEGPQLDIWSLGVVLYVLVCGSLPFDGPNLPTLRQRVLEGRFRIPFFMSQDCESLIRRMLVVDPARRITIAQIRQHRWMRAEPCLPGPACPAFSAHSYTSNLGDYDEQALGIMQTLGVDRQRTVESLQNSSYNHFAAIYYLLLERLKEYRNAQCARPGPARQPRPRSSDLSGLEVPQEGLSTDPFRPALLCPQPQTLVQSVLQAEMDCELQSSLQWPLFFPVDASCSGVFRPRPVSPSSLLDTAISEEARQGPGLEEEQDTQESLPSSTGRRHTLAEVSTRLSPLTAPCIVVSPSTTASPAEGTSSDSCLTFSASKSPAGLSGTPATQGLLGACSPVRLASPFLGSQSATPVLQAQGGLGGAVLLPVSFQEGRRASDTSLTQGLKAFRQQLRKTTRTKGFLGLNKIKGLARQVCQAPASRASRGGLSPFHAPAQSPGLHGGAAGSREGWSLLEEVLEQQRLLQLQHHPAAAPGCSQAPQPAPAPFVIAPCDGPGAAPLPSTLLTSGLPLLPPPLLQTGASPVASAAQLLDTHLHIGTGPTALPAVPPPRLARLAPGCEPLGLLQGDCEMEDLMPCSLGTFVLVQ
Assay [7] shares this target. The settings on record: at 1 µM.
Assay [8] concerns the target Serine/threonine-protein kinase SIK2 (Homo sapiens) (UniProt Q9H0K1). The settings on record: at 0.1 µM.
For assay [9] the target is unchanged. The settings on record: at 1 µM.
Assay [10] has as its target T2, Serine/threonine-protein kinase TBK1 (Homo sapiens) (UniProt Q9UHD2).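 Note: values are the mean TBK1 inhibition, taken from the GSK PKIS screening data.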
T2 sequence (whole entry): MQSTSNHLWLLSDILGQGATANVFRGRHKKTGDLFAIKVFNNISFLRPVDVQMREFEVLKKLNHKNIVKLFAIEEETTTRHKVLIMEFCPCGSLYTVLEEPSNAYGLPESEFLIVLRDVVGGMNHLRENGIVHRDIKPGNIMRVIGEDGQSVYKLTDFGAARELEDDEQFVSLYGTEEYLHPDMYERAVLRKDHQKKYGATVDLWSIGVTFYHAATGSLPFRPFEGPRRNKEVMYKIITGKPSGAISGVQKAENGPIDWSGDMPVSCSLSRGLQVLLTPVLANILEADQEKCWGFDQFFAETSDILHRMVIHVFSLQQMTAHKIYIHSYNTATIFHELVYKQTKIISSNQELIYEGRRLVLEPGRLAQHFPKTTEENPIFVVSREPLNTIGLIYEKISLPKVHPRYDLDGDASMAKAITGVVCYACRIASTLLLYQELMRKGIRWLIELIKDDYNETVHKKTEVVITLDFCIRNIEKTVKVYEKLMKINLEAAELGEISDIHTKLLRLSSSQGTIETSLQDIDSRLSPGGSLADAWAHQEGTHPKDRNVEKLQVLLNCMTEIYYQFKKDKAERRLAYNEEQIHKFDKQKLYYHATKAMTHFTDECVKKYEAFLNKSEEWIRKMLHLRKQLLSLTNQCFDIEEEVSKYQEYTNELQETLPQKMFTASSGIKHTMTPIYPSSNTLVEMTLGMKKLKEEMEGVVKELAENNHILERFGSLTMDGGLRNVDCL
The settings on record: at 0.1 µM.

Sequence of Serine/threonine-protein kinase SIK2 (Homo sapiens) (Q9H0K1 whole entry, looked up): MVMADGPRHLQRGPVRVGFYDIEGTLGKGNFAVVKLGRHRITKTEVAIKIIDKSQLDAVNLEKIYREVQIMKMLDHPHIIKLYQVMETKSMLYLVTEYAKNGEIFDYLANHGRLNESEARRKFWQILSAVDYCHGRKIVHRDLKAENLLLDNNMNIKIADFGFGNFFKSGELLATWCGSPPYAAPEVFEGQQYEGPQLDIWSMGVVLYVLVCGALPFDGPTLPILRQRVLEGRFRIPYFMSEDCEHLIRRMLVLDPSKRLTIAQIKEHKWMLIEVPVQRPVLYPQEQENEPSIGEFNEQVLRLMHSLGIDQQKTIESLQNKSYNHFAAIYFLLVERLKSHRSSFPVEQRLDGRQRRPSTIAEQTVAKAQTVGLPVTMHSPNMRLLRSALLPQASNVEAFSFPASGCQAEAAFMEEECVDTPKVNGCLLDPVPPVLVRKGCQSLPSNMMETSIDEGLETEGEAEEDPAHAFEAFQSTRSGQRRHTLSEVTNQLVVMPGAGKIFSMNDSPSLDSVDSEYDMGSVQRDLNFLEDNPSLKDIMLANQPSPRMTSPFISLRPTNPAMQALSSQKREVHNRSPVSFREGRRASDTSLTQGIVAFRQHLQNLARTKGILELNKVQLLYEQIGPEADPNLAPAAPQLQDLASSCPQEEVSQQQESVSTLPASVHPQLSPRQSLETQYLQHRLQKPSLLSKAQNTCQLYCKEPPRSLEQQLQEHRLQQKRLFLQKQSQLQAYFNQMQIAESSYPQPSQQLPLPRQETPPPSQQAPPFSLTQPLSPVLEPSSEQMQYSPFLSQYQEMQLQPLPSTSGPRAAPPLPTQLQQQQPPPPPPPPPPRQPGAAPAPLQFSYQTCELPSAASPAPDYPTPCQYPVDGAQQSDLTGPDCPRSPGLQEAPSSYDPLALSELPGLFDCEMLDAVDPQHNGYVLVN
Sequence of Serine/threonine-protein kinase pim-2 (Homo sapiens) (Q9P1W9 whole entry, looked up): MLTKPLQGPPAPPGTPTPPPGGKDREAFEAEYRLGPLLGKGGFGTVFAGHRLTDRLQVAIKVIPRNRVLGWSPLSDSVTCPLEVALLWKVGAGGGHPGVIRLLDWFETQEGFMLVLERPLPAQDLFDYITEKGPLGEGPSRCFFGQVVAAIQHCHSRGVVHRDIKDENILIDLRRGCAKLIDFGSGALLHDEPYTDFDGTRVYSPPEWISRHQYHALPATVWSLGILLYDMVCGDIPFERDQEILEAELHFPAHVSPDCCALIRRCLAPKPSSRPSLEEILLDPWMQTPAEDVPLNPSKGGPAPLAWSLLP

For `Fc1ccc(-c2cc(-c3c[nH]nc3-c3ccccn3)ccn2)cc1`, the inhibition in assay [1] is -1.45%; in assay [2] it was -0.42%; in assay [3], 1.85%; in [4] it was 2.19%; in assay [5], 4.27%; in assay [6] it was 3.49%. Besides, the inhibition in assay [7] was found to be 8.52%; in [8], 7.67%; in assay [9], 8%; in assay [10], 0.43%.

Take `COc1cccc(-c2c[nH]c3c(N/N=C/c4ccncc4)ncnc23)c1`: the inhibition in assay [1] was 1.1%; in assay [2] it was 0.71%; in assay [3], 2.78%; in [4] it was 0.16%; in assay [5], -1.66%; in assay [6], 10.7%. The inhibition amounted to 48.9% in [7], 28.6% in [8], 67.4% in assay [9] and 3.26% in [10].

For `c1ccc(-c2nc3n(c2-c2ccc4c(c2)OCO4)CCC3)nc1`, the inhibition in [1] was 0.83%; in assay [2], 0.35%; in [3] it was 1.07%; in assay [4] it was 0.81%; in assay [5], 0.42%; in assay [6], 2.02%. Besides, the inhibition in [7] amounted to 4.54%; in [8], 0.11%; in assay [9] it was 3.1%; in assay [10], 1%.

For `Cc1ccc2c(-c3ccnc(Nc4ccccc4)n3)c(-c3ccc(F)cc3)nn2n1`, the inhibition was 0.72% in assay [1]; -1.46% in assay [2]; -3.61% in [3]; 0.87% in [4]; -0.35% in assay [5]; 1.9% in [6]. For the same molecule, the inhibition worked out at 24.1% in [7], 13.3% in assay [8], 33.2% in assay [9] and 1.85% in [10].

Consider `COc1cccc(-n2ncc3c(N/N=C/c4ccc(F)cc4)ncnc32)c1`, for which the inhibition in assay [1] amounted to 0.1%; in [2], 0.77%; in assay [3], 0.03%; in [4] it was 1.85%; in assay [5], 2.88%; in assay [6] it was 9.59%. For the same molecule, the inhibition in [7] was 14%; in [8] it was 6.43%; in assay [9], 13.7%; in assay [10] it was 2.42%.

Turning to `NC(=O)c1sc(-n2cnc3ccc(C(F)(F)F)cc32)cc1OCc1ccccc1Br`, the inhibition was -0.68% in assay [1]; 1.1% in assay [2]; 0.16% in assay [3]; 1.65% in assay [4]; 2.02% in assay [5]; 6.13% in assay [6]. Also, the inhibition came to 9.77% in [7], 5.75% in assay [8], 9.85% in [9] and 0.45% in assay [10].

For `Cc1cccc(Nc2ncc(-c3ccccc3)o2)c1`, the inhibition is 0.42% in assay [1]; -0.05% in assay [2]; 1.97% in [3]; 1.69% in assay [4]; 0.97% in [5]; 3.47% in [6]. Moreover, the inhibition in assay [7] is 12.8%; in assay [8], -1.34%; in [9], 9.41%; in assay [10], 2.6%.

As for `Nc1nc(-c2cccc(Cl)c2)c(-c2ccc3ncccc3n2)s1`, the inhibition in [1] is 0.44%; in assay [2] it was 1.25%; in assay [3], 4.87%; in assay [4], 2.21%; in assay [5] it was 4.45%; in assay [6], 3.24%. Moreover, the inhibition in assay [7] came to 9.29%; in assay [8], 4.96%; in assay [9] it was 14.6%; in [10], 3.03%.

On to `CN(C)CCOc1ccc(-c2nc(-c3ccncc3)c(-c3ccc4c(c3)CC/C4=N\O)[nH]2)cc1`, for which the inhibition was 0.05% in assay [1]; -0.36% in assay [2]; 2.58% in assay [3]; 1.42% in [4]; 1.59% in [5]; 2.53% in assay [6]. For the same molecule, the inhibition was 3.64% in assay [7], 6.15% in assay [8], 2.63% in [9] and 1.69% in assay [10].

On to `COc1cc2ncn(-c3cc(OCc4ccccc4C(F)(F)F)c(C(=O)N(C)C)s3)c2cc1OC`, for which the inhibition was 0.27% in assay [1]; -0.34% in assay [2]; 0.56% in assay [3]; 0.07% in assay [4]; 0.04% in assay [5]; 2.6% in assay [6]. Moreover, the inhibition in assay [7] turned out to be 15.2%; in assay [8], 4.39%; in [9], 9.54%; in assay [10], 2.13%.

In the case of `CCc1nn2ncccc2c1-c1ccnc(NC2CC2)n1`, the inhibition is 1.22% in assay [1]; 0.67% in assay [2]; 4.22% in [3]; 0.66% in assay [4]; 1.12% in [5]; 0.6% in assay [6]. The inhibition in assay [7] is 7.84%; in [8], 0.42%; in assay [9], 2.21%; in assay [10], 2.11%.

With `N#Cc1c(NC(=O)CN2CCOCC2)sc2c1CCCC2`, the inhibition in [1] was found to be 1.1%; in [2] it was 0.45%; in assay [3] it was 1.12%; in assay [4] it was 1.41%; in assay [5], 2.49%; in assay [6], 0.17%. For the same molecule, the inhibition amounted to 6.91% in [7], 5.2% in [8], 8.69% in [9] and 1.76% in [10].

Consider `CC(=O)NCc1cccc(C#Cc2cncnc2Nc2ccc(OCc3cccc(F)c3)c(Cl)c2)c1`, for which the inhibition in assay [1] is 0.6%; in assay [2], -0.57%; in assay [3], -1.13%; in [4], 0%; in assay [5] it was 0.14%; in assay [6], 1.32%. In addition, the inhibition is 2.96% in assay [7], -1.4% in [8], 5.8% in assay [9] and -0.27% in [10].

For the molecule `CCOc1ccc2c(-c3ccnc(Nc4cccc(C(F)(F)F)c4)n3)cnn2n1`, the inhibition in [1] is -0.33%; in assay [2], -1.1%; in assay [3], -1.96%; in assay [4] it was 0.3%; in assay [5], -0.41%; in assay [6], 2.46%. The inhibition was found to be 3.82% in assay [7], 2.86% in [8], 3.43% in assay [9] and 2.13% in assay [10].

Turning to `COC(=O)Nc1nc2ccc(S(=O)(=O)c3ccc(NC(=O)Nc4cc(C(F)(F)F)ccc4F)cc3)cc2[nH]1`, the inhibition in assay [1] was 0.73%; in assay [2], -0.65%; in assay [3], -1.2%; in [4], 0.38%; in assay [5] it was -0.4%; in assay [6], 2.55%. In addition, the inhibition in assay [7] stood at 3.12%; in assay [8], 0.97%; in assay [9] it was 0.1%; in [10] it was 2.66%.

Turning to `Fc1ccc(-c2nn3ccccc3c2-c2ccncc2)cc1`, the inhibition in [1] is -0.05%; in assay [2] it was -0.94%; in assay [3], -1.43%; in [4] it was 0.01%; in assay [5], -0.42%; in assay [6], 1.08%. The inhibition in assay [7] came out at 4.41%; in assay [8], 0%; in [9], 14.9%; in assay [10] it was 2.66%.

`COc1cc(Nc2nccc(Nc3ccc4c(C)n[nH]c4c3)n2)cc(OC)c1OC`: the inhibition in assay [1] is 1.57%; in assay [2], 2.01%; in [3], -0.7%; in assay [4], -0.04%; in assay [5], -1.77%; in assay [6] it was 8.95%. Moreover, the inhibition in assay [7] stood at 51.2%; in assay [8], 4.45%; in assay [9] it was 28%; in assay [10] it was 4.57%.
